The text below walks through data of PubChem BioAssay.

A short description of assay [1]: small molecules captured by biotinylated probe aFSTL3 – biochemical, small-molecule microarray, fluorescence 635/667, stem cell growth factor project, primary screen (AID 1064).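 Also: measures binding of the biotinylated anti-FSTL3 antibody to printed compounds.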 Conditions: higher = more signal.
A short description of assay [2]: binders from COS7 lysate, DM2A8 probe, primary screen, torsin A project, cell lysate, small-molecule microarray, fluorescence 635/667 (AID 1065). Conditions: higher = more signal, COS7 lysate expressing mutant human TOR1A.
Assay [3] is described as follows: small molecules captured by biotinylated probe aFGF2 – biochemical, small-molecule microarray, fluorescence 635/667, stem cell growth factor project, primary screen (AID 1067).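 Also: measures binding of biotinylated aFGF2 protein to printed compounds on slides; z-score merges feature fluorescence and signal-to-noise across triplicate slides.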 Conditions: higher = more signal.
Assay [4] can be described thus: small molecules captured by biotinylated probe aFGF10 – biochemical, small-molecule microarray, fluorescence 635/667, stem cell growth factor project, primary screen (AID 1071).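 Also: score merges 667 nm spot intensity and signal to noise from triplicate slides.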 The conditions noted are these: higher = more signal.
Assay [5] has as its target Neurogenic locus notch homolog protein 2 (Homo sapiens) (UniProt Q04721). Description: small molecules binding Notch2 protein – biochemical, small-molecule microarray, 635 nm fluorescence, stem cell growth factors, primary screen (AID 1073). The conditions noted are these: higher = more signal.
The target in assay [6] is Pro-neuregulin-1, membrane-bound isoform (Homo sapiens) (UniProt Q02297). In words: small molecules binding neuregulin-1 protein – biochemical, small-molecule microarray, fluorescence 635/667, psychiatric disease protein project, primary screen (AID 1075).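 Also: score combines 667 nm spot fluorescence with signal to noise.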 Conditions: NRG1 binding, 635 nm fluorescence, higher = more signal.
Assay [7] concerns Neuregulin-1 EGF-like domain. Description: small molecules binding NRG1 EGF domain – biochemical, small-molecule microarray, 635 nm fluorescence, primary screen (AID 1081).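 Also: binding of the protein to compounds printed on small-molecule microarray slides.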 Conditions: higher = more signal.
Assay [8] is described as follows: FRG1 expression reporter modulators in myotubes – cell-based, C2C12 myotubes, firefly/Renilla luciferase, luminescence, FRG1 inhibition for FSHD, primary screen (AID 1084). Conditions: FRG1 promoter luciferase, higher = more signal, called active from +8 up or from −8 down.
Assay [9] is described as follows: small molecules captured by biotinylated probe aFST – biochemical, small-molecule microarray, fluorescence 635/667, stem cell growth factor project, primary screen (AID 1086).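 Also: score merges 667 nm fluorescence with signal-to-noise of each printed compound spot.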 Conditions: higher = more signal.
Assay [10] is described as follows: binders of probe aHhip on microarray, primary screen, stem cell growth factor project, biochemical, small-molecule microarray, fluorescence 635/667 (AID 1087).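 Also: score merges spot fluorescence at 667nm with spot signal to noise ratio.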 Conditions: higher = more signal.
Assay [11] has as its system PRMT1 (protein arginine N-methyltransferase 1). Description: small molecules binding arginine methyltransferase PRMT1 – biochemical, small-molecule microarray, 635 nm fluorescence, primary screen (AID 1088).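 Also: binding of Prmt1 protein to compounds spotted on small-molecule microarray slides.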 Conditions: higher = more signal.
Assay [12] in a line: growth effects on S. cerevisiae YJM789 – YJM789 clinical isolate, OD600, 24 h, basal, primary screen (AID 1089).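 Also: growth of clinical yeast isolate S. cerevisiae YJM 789 seeded 1000 cells per well; test concentration not given here.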 The conditions noted are these: higher = more signal, called active from +8 up or from −8 down.
A short description of assay [13]: S. pombe growth modifiers, basal conditions – strain 972, OD600, 24 h, no modulator, primary screen (AID 1090).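 Also: basal condition with compound alone and no growth modifier present; test concentration not given here.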 Conditions: S. pombe 972 growth, higher = more signal, called active from +8 up or from −8 down.
Assay [14] can be described thus: budding yeast growth modifiers under rapamycin – strain BY4716, OD600, 96 h, primary screen (AID 1091). Also: test concentration not given here. The conditions noted are these: S. cerevisiae BY4716 + rapamycin, higher = more signal, called active from +8 up or from −8 down.
Assay [15] deals with Torsin-1A-interacting protein 2 (Homo sapiens) (UniProt Q8NFQ8). Description: small molecules binding lysate-expressed LULL1 – cell lysate, human LULL1 lysate, 635/667 nm fluorescence, primary screen (AID 1092).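 Also: probe is lysate of COS7 cells overexpressing human LULL1; score merges per-feature 667 nm fluorescence with signal-to-noise.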 The conditions noted are these: small-molecule microarray, hLULL1 lysate binding, 635 nm fluorescence; higher = more signal.
Assay [16] is described as follows: optical density change of DRC41 E. coli – strain DRC41, OD650, 24 h, E. coli filamentation project, primary screen (AID 1093).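 Also: MC1000 strain lacking acrAB efflux and sulA so SOS filamentation is blocked; test concentration not given here.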 The conditions noted are these: E. coli DRC41 growth, higher = more signal, called active from +8 up or from −8 down.
A short description of assay [17]: probe aLefty2 binding to arrayed compounds – biochemical, biotinylated probe, 635/667 nm fluorescence, primary screen (AID 1094).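 Also: score merges spot fluorescence near 667 nm with spot signal-to-noise ratio.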 The conditions noted are these: small-molecule microarray, higher = more signal.
Assay [18] relates to Noggin (protein binding on small-molecule microarray). In words: small molecules binding Noggin protein – biochemical, 635/667 nm fluorescence, primary screen (AID 1095).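 Also: score merges 667 nm feature fluorescence with signal to noise over triplicate slides.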 The conditions noted are these: 635 nm fluorescence, higher = more signal.
Assay [19] has as its target Neurogenic locus notch homolog protein 3 (Homo sapiens) (UniProt Q9UM47). In words: small molecules binding NOTCH3 protein – biochemical, 635/667 nm fluorescence, primary screen (AID 1096). The conditions noted are these: small-molecule microarray, 635 nm fluorescence, higher = more signal.
Assay [20] is described as follows: probe aEGFR binding to arrayed compounds – biochemical, biotinylated probe, 635/667 nm fluorescence, primary screen (AID 1097).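 Also: probe is a biotinylated anti-EGFR antibody binding compounds printed on slides; score combines fluorescence near 667 nm and signal to noise of each spot.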 The conditions noted are these: small-molecule microarray, higher = more signal.

Active and inactive are the calls of the source.

Pro-neuregulin-1, membrane-bound isoform (Homo sapiens), sequence (Q02297 whole entry, looked up, the tested form may be a part, canonical isoform): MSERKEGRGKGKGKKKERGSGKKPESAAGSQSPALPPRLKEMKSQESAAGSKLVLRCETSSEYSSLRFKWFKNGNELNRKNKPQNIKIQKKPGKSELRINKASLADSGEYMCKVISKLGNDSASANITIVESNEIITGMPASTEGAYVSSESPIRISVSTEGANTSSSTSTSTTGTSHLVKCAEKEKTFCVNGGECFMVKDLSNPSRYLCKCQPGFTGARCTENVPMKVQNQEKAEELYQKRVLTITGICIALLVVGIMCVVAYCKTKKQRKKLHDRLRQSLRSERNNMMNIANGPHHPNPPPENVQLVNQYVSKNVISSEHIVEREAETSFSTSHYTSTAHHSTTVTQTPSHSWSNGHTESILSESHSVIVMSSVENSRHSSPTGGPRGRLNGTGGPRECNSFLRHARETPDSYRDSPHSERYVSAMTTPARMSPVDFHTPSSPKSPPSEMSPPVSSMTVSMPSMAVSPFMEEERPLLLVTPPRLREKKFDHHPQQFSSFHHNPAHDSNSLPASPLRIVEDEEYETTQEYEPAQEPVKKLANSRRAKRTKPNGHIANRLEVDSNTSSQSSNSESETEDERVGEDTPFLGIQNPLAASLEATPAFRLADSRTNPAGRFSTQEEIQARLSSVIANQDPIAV
Torsin-1A-interacting protein 2 (Homo sapiens), sequence (Q8NFQ8 whole entry, looked up): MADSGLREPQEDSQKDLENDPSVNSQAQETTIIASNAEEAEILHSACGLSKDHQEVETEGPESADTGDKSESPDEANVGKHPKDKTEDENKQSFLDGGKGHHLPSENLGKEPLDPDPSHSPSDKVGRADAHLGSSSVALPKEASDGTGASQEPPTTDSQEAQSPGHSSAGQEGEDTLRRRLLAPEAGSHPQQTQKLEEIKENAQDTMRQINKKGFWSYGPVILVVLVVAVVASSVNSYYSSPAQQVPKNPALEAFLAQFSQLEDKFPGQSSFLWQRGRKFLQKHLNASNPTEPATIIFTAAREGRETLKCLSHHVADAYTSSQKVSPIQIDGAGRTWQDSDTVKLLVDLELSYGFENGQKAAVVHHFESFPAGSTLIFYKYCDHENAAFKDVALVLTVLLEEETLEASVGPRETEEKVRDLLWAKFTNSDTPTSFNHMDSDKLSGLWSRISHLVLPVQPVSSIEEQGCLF
Neurogenic locus notch homolog protein 2 (Homo sapiens), sequence (Q04721 whole entry, looked up, canonical isoform): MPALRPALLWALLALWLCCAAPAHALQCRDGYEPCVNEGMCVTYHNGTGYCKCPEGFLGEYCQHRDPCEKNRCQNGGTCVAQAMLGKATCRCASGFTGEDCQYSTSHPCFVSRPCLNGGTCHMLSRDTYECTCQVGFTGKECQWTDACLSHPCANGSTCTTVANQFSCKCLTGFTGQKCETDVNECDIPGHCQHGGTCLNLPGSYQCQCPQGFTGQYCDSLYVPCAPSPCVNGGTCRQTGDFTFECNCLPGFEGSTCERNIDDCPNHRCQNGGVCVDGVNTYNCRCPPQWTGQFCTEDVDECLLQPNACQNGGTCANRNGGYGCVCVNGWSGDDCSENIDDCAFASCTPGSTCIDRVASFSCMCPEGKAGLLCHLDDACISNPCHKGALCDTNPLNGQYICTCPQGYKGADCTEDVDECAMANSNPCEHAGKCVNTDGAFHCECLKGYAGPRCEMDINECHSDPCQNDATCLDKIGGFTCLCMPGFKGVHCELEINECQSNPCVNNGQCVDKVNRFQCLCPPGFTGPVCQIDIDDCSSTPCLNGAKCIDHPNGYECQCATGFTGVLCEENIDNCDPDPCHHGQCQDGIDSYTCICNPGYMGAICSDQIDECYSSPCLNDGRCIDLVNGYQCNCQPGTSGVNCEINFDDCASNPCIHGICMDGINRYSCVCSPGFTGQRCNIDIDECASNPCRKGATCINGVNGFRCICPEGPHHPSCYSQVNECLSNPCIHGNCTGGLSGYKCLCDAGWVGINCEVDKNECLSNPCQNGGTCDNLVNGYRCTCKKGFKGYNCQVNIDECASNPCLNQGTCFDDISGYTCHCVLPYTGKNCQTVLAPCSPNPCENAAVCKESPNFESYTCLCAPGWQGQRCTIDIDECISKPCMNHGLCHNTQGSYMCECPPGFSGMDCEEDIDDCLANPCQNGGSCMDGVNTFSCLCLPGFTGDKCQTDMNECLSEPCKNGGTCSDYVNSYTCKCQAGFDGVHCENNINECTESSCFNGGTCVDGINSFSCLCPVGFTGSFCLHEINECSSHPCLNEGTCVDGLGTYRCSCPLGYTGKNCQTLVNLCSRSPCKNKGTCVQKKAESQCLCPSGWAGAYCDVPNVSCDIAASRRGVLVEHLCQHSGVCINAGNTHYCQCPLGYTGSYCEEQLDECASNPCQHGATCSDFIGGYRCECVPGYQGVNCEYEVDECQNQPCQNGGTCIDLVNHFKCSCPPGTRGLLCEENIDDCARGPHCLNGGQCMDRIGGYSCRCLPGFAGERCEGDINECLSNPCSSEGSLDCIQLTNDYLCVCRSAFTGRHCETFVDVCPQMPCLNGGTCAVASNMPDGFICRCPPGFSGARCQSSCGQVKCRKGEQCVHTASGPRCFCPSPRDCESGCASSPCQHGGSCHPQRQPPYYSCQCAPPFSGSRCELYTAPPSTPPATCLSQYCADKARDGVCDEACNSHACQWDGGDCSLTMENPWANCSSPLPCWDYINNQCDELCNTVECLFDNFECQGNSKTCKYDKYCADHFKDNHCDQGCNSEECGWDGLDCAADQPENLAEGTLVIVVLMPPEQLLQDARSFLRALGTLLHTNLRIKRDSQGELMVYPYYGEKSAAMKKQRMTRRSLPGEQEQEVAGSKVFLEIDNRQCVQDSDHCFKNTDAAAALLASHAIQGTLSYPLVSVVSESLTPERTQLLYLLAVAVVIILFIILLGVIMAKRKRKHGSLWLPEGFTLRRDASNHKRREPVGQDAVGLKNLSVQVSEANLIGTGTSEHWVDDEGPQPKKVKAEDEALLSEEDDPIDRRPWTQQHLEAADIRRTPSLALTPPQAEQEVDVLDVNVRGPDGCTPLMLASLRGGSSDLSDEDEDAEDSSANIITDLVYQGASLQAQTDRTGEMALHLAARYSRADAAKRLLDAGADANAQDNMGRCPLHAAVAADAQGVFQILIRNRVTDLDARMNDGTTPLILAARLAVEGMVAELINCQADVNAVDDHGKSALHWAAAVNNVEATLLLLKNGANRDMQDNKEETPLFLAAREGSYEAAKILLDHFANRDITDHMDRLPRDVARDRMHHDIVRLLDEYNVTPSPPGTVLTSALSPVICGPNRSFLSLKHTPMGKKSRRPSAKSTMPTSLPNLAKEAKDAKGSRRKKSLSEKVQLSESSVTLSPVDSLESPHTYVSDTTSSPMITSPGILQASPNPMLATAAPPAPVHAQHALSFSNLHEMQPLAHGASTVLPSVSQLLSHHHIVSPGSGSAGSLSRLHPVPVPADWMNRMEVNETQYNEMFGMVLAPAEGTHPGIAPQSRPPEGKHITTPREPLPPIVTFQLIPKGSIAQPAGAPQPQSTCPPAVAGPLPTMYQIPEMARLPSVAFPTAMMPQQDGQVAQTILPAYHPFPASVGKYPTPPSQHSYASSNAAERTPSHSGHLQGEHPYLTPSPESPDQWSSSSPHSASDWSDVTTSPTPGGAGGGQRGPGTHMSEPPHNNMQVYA

Turning to `CC(=O)n1cc(C(O)C2C=CC3C(=O)N(c4ccccc4)C(=O)C3N2Nc2ccc(C#N)cc2)c2ccccc21` (stereo not given), the composite z-score in [1] was -0.0594; in assay [2], -0.234; in assay [3], 0.106; in assay [4], 0.794; in assay [5], 1.5; in assay [6] it was 1.8. The composite z-score in assay [7] was 1.29; in assay [9], 0.296; in assay [10] it was 0.0373; in [11] it was 1.33; in assay [15], 3.4; in assay [17] it was 0.401. The composite z-score in [18] was -0.244; in [19] it was 0.48; in assay [20] it was -0.0804. In addition, the z-score is 0.471 (inactive) in [8]; -0.589 (inactive) in assay [12]; 1.09 (inactive) in [13]; 1.85 (inactive) in [14]; -0.795 (inactive) in assay [16].
`CN(C)CCCC[C@@H]1NC(=O)[C@@H]2C[C@H](C(=O)NCc3ccc(F)cc3)[C@H](c3cccc(OCCO)c3)N2C1=O`: the composite z-score was -0.173 in assay [1]; -0.114 in assay [2]; -0.0707 in [3]; 0.738 in assay [4]; -0.252 in assay [5]; 0.617 in assay [6]. For the same molecule, the composite z-score in assay [7] is 1.02; in assay [9], 0.202; in assay [10], -0.41; in assay [11], 1.55; in [15] it was 2.96; in [17], 0.823. Moreover, the results for the composite z-score in assay [18], in assay [19] and in [20] were 1.97, 1.11 and -0.0953, respectively. Further, the z-score in assay [8] was 1.36 (inactive); in [12], -0.65 (inactive); in assay [13] it was -1.41 (inactive); in [14], -0.663 (inactive); in assay [16], -0.0129 (inactive).
In the case of `COc1ccc(C(=O)Nc2cccc(CN3C(=O)[C@@]4(O[C@@H](CCn5cc([C@H](O)c6ccccc6)nn5)[C@H]([Si](C)(C)c5ccc(OC)cc5)[C@H]4C)c4ccccc43)c2)cc1`, the composite z-score was 0.395 in assay [1]; -0.559 in [2]; -0.123 in assay [3]; 0.335 in assay [4]; 0.336 in assay [5]; 0.838 in assay [6]. Moreover, the composite z-score in assay [7] was 1.14; in assay [9] it was 0.179; in [10], 0.0373; in [11] it was 0.677; in assay [15], 1.11; in assay [17] it was 0.0123. Also, the composite z-score in assay [18] was 1.58; in [19], 0.806; in assay [20] it was -0.0947. For the same molecule, the z-score is -1.47 (inactive) in [8]; -0.384 (inactive) in assay [12]; -1.17 (inactive) in [13]; 0.0585 (inactive) in [14]; -0.594 (inactive) in assay [16].
With `OCCCc1cc[n+](Cc2cccc(OC(F)(F)F)c2)cc1`, the composite z-score was 0.451 in [1]; 0.451 in assay [2]; -0.085 in assay [3]; -0.389 in [4]; 0.272 in assay [5]; 0.564 in assay [6]. Moreover, the composite z-score in assay [7] is 1.47; in [9], 0.676; in assay [10] it was -0.125; in assay [11] it was 1.54; in assay [15] it was 3.24; in assay [17], 0.2. Further, the composite z-score in assay [18] was 0.962; in [19] it was 1.04; in assay [20], -0.0084. Besides, the z-score in assay [8] was 1.7 (inactive); in [12], -0.747 (inactive); in assay [13], -3.01 (inactive); in [14] it was 0.71 (inactive); in [16], -1.65 (inactive).
In the case of `CCCCCN1CC=CC23O[C@@H]4C=CCCOC(=O)C4[C@H]2C(=O)N(CCCO)[C@@H]3C1=O` (stereo not given in full), the composite z-score was 0.0241 in assay [1]; -0.615 in assay [2]; -0.186 in assay [3]; 0.0149 in [4]; -0.755 in [5]; -0.454 in assay [6]. The composite z-score in assay [7] was 0.266; in assay [9], -0.108; in [10] it was -0.236; in assay [11], 0.229; in assay [15] it was -0.651; in assay [17], -0.257. The composite z-score was -0.272 in assay [18], 0.0424 in [19] and -0.223 in assay [20]. Moreover, the z-score in [8] is -0.482 (inactive); in assay [12] it was 0.0103 (inactive); in [13], -1.3 (inactive); in assay [14], -0.506 (inactive); in assay [16], 2.22 (inactive).
